Screens as filed in PubChem BioAssay.
Pf apPOL block – Pf-apPOL DNA polymerase inhibition; AID 1794808; Recombinant Pf-apPOL, molecular beacon fluorescence, 1.5 h; inhibition, % at 10 µM; hit rate 0.25% among 210,000
mHTT-CaM PPI inh – mHTT-calmodulin interaction abrogation; P42858; inhibition, % at 15 µM; AlphaScreen His-mHTT/GST-CaM binding, luminescence; hit rate 3.6% among 190,000; AID 1671202;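 also: 0% = both proteins with DMSO and 100% = one protein alone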
* = called active by the depositor; . = no result given. Rows were chosen to be rich in hits. Some 3.6% of all compounds tested hit in one or more screens of this group. Rule as the data show it: active = inhibition above about 50%; inactive = the rest.

SMILES	Pf apPOL block	mHTT-CaM PPI inh
CSc1nnc2c(n1)OC(c1cc3c(cc1Cl)OCO3)N(C(C)=O)c1ccccc1-2 (centres undefined)	-13.1	78.0*
Cc1nc(C)c(-c2nc(-c3ccc(Oc4ccc(F)cc4)cc3)no2)s1	1.0	-11.6
CCOc1ccc(-c2n[nH]c(C)c2Oc2ccc(F)cc2)c(O)c1	-1.2	26.3
O=S(=O)(c1ccccc1)N1CCC(N2CCCCC2)CC1	-4.1	-1.7
CCC1CN(C(=O)NCCC(C)C)c2ccccc2O1 (centres undefined)	0.0	-21.5
O=c1cc(-c2cccs2)nc(-c2cccc(I)c2)o1	-1.5	21.0
O=C(CSc1nnc2c(n1)[nH]c1ccccc12)Nc1ccccc1	33.8	5.0
O=C1c2ccccc2C(=O)c2c(O)ccc(O)c21	-27.1	41.8
COc1ccc(Nc2nc(-c3ccccn3)cs2)cc1	-5.0	99.0*
COc1cc(C(=O)Nc2cccc(NC(=O)c3ccccc3)c2)cc(OC)c1OC	-1.0	52.3*
C[C@@H]1CC=C[C@H]2[C@H]1C(=O)N(Cc1ccccc1)[C@H]2c1ccc(-c2ccc(F)cc2)cc1F	-2.0	-3.7
CN(C)c1ccc(C(=O)N2CCc3c(c(-c4nc(-c5ccc(F)cc5)no4)nn3C)C2)cc1	-0.4	5.3
C/C=C/COc1nc2c(c(=O)n(C)c(=O)n2C)n1C	1.1	-7.0
O=C1NC(=Nc2ccccc2Cl)S/C1=C/c1cc2c(cc1Br)OCO2	-0.3	55.0*
COc1cccc(C2C=C(c3cccc(Br)c3)Nc3nnnn32)c1OC (centres undefined)	-4.7	65.0*
CCc1ccc(CNC(=O)C2CCN(c3nc4cccnc4s3)CC2)cc1	-5.1	-6.2
O=S(=O)(c1ccc(-c2csc(=Nc3ccccc3)n2CCCO)cc1)N1CCOCC1	-8.6	43.0
N#Cc1cnc2ccccc2c1N1CCC(C(=O)N2CCSCC2)CC1	-1.8	-9.4
CCOC(=O)c1oc2ccccc2c1NC(=O)C12CC3CC(CC(C3)C1)C2	0.2	-5.2
Nc1cc(Oc2ccc(O)c(N)c2)ccc1O	2.8	90.2*
CCOc1ccc(C(=O)NCC2(O)CCCC2)cc1	-7.8	-0.1
COc1cc(OC)cc(C(=O)Nc2nc(C(=O)NC(C)c3ccccc3)cs2)c1 (centres undefined)	-3.4	-8.8
COc1ccc(CNC(=O)CCC(=O)N2CCCn3nc(C)cc32)cc1	-0.6	-3.0
O=C(c1ccccc1)N1CCc2c(nc3cc(-c4ccccc4)[nH]n3c2=O)C1	51.1*	48.7
CC1(C)CC(=O)C2=C(C1)NC1=C(C(=O)c3ccccc31)C2c1cccs1 (centres undefined)	0.5	47.0
SMILES	Pf apPOL block	mHTT-CaM PPI inh
CCC(=O)Nc1c2c(nn1-c1ccc(Cl)cc1)CS(=O)(=O)C2	-4.2	3.0
O=C(c1ccccc1)N1CCc2sc(C(=O)N3CCN(c4ccccc4F)CC3)cc2C1	-5.3	4.6
Cc1ccc([C@H]2C[C@H](O)[C@@H](n3cc(COC(=O)c4ccccc4)nn3)CN2Cc2cccs2)cc1	-0.4	99.7*
COCCNc1nc(SCc2ccccc2Cl)nc2ccccc12	-3.7	58.0*
Cc1ccc(NC(=O)Cc2nnc(-c3ccc4ncccc4c3)o2)cc1F	2.5	-2.8
COc1cccc(N2CCN(C(=O)c3cn4ccc(C)cc4n3)CC2)c1	-1.3	-3.3
COc1ccc(-c2nnc(-c3ccc(OC)cc3)nn2)cc1	-1.8	1.0
CC1=C(C(=O)Nc2ccc(C)cn2)C(c2ccccc2)C2=C(CCCC2=O)N1 (centres undefined)	50.8*	2.0
Cn1cnnc1SCC(=O)Nc1ccccc1	-2.7	1.3
CC1CCN(S(=O)(=O)N2CCCC(C(=O)NCc3cccs3)C2)CC1 (centres undefined)	-26.0	-12.0
Cc1nc(-c2nnn(Cc3ccccc3)c2C)no1	0.3	-8.6
CS(=O)(=O)c1ccc(CN)cc1	.	-7.1
C=C1CCC2C(C)(CO)CCCC2(C)C1CCC1=CCOC1=O (centres undefined)	-14.5	.
COc1ccc(-c2nnc(N3CCC(C(=O)N4CCCCCC4)CC3)o2)cc1	2.5	16.0
O=C(NCc1cccc(C(F)(F)F)c1)C1CCN(c2cncnc2N2CCCC2)CC1	2.6	63.1*
COc1ccc(C2Nc3ccccc3NC3=C2C(=O)CC(c2cccs2)C3)c(OC)c1 (centres undefined)	1.5	14.0
O=C(NCCNc1c(Cl)cccc1[N+](=O)[O-])c1ccccc1Cl	-0.3	9.0
O=C1NC(=Nc2ccccc2Cl)S/C1=C/c1ccc([N+](=O)[O-])o1	10.3	60.0*
O=C(c1ccc(-c2cccnc2)nc1)N1CCN(c2ccc(Cl)cc2)CC1	-5.1	0.4
CC(=O)c1cccc(NC(=O)c2csc(Nc3ccccc3)n2)c1	-6.3	25.8
CCCC(=O)NC(c1ccco1)c1cc([N+](=O)[O-])c2cccnc2c1O (centres undefined)	4.9	100.0*
COc1cc(OC)cc(C2=Cc3ccccc3C(CC(C)=O)N2c2ccc(C#CCCO)cc2)c1 (centres undefined)	-4.3	-9.3
CC1CCN(c2ccc(N3CCC(C(=O)NCc4ccc5c(c4)OCO5)CC3)nn2)CC1	-5.7	19.6
CCCN1CCN(c2ncc3c(n2)CCN(Cc2ccc(CC)cc2)C3)CC1	-4.1	15.6
Cc1cc(C(=O)Nc2ccc(NC(=O)c3ccccc3)cc2)ccc1[N+](=O)[O-]	7.1	-4.1
SMILES	Pf apPOL block	mHTT-CaM PPI inh
COc1ccc2[nH]cc(CN3CCC(C(=O)NC4CCCc5ccccc54)CC3)c2c1 (centres undefined)	-0.3	69.2*
Cc1ccc(N2CC(NC(=O)NCCCn3ccnc3)CC2=O)cc1 (centres undefined)	-3.0	97.7*
Cn1c(CCC(=O)NCc2ccc(C(F)(F)F)cc2)nc2ccccc2c1=O	-5.1	-1.6
O=C1CCCC2=C1C(c1cc([N+](=O)[O-])ccc1O)C1=C(N2)c2ccccc2C1=O (centres undefined)	3.8	56.0*
O=Cc1ccc(-c2c(-c3ccccc3)oc3c2C(OCCCCO)CCC3)o1 (centres undefined)	-5.9	60.8*
O[C@H]1C[C@H](c2ccccc2)N(CC2CCCCC2)C[C@@H]1n1cc(C2CC2)nn1	-2.5	93.4*
C=C[C@H](CC(C)C)N(Cc1ccccc1)S(=O)(=O)N(Cc1ccccc1)[C@@H](C=C)CC(C)C	-3.4	-11.5
CCOC(=O)C1=C(CS(=O)(=O)c2ccc(C(C)C)cc2)NC(=O)NC1c1ccccc1 (centres undefined)	-4.4	-7.3
Oc1ccc(-c2csc(Nc3ncccn3)n2)c(O)c1	-2.6	9.0
CSc1nsc2nc(=O)c(C=C3C=CC(=O)C=C3)c(N)n12	7.8	7.0
Cn1cnc2cc(NCc3ccc(Br)cc3)ccc21	5.3	16.0
Cc1cccc(COC[C@H](Cc2ccccc2)N2CCN(C(=O)c3ccc(Cl)c(Cl)c3)CCC2=O)c1	0.2	100.0*
Cc1cc(N2CCCCC2)nc2ccc(NC(=O)/C=C/c3cccs3)cc12	-5.4	33.0
COC(=O)C1=C(N)Oc2c(oc(CO)cc2=O)C1c1ccc(Cl)c(Cl)c1 (centres undefined)	-7.8	69.8*
O=C1NCCCn2cc(S(=O)(=O)NCc3ccccc3Cl)cc21	2.3	0.1
O=S(=O)(Nc1ccc(F)cc1)c1ccc2[nH]c3c(c2c1)CCCC3	-4.1	97.7*
O=C1CC(c2ccc(Cl)cc2)CC2=C1C(c1ccccc1[N+](=O)[O-])Nc1ccccc1N2 (centres undefined)	-7.0	25.0
CC(C)Oc1ccc(C(Nc2ccccn2)c2ccc3cccnc3c2O)cc1 (centres undefined)	-279.6	98.0*
COc1ccc(-c2cc3nc(C)cc(=O)n3[nH]2)cc1OC	-0.6	-18.8
